Records with an inconclusive call do not appear. A number with no mark means an inactive call. Calls of active or inactive are those of the source. Calls follow the shape of the dose curve; as a rule, active = well fitted cell-killing curve with a large enough effect; inconclusive = small, poorly fitted or top-dose-only effect; inactive = no such curve, though single readings can be large or run the other way.
% is scaled to controls: 0 for no effect and ±100 for the full control effect; potency is read from the fitted curve at half-maximal effect.

This experiment is described as follows: qHTS of pediatric cancer cell lines to identify multiple opportunities for drug repurposing: Primary screen for MG 63 (6-TG R) cells (AID 1347105). Also: nearly all actives have a fitted effect of over 50% in size. To be noted: MG 63 (6-TG R) viability, CellTiter-Glo, 48 h; series mostly up to 46 µM; activity change, negative = cytotoxic: at the top concentration. An excerpt: Drug repurposing or repositioning has been offered as a strategy for drug development in oncology programs. This approach has special potential for childhood cancers and other rare or orphan diseases, where the expected return on new drug development has been a disincentive to pharmaceuticals. […] In this project we exploit the poly-pharmacology of drugs to discover new indications via phenotypic screening of a panel of 19 well-characterized cell lines derived from solid tumors seen in children and adolescents. The goal is to identify approved drugs with previously unrecognized anticancer properties that has the potential to reveal new mechanisms and biological processes involved in carcinogenesis or drug resistance. We employed a titration-based paradigm (quantitative high-throughput screening or qHTS), where all compounds were tested at multiple concentrations for their effect on cell viability. Concentration-response curves (CRCs) were derived directly from the primary screen, and both potency and efficacy values were used to identify compounds with robust bioactivity profiles. We screened the NIH Chemical Genomics Center (NCGC) Pharmaceutical Collection (NPC) and Mechanism Interrogation Plate (MIPE) small molecule collections of approved and investigational compounds against these cell lines; and measured metabolically active cells after 48 hours of compound treatment as a proxy for cell viability. […] Assay Submitter: Nathalia J. Martinez, National Center for Advancing Translational Sciences, National Institutes of Health, Rockville, MD, USA; email: natalia.martinez@nih.gov Shen, M et al. Quantitative high-throughput phenotypic screening of pediatric cancer cell lines identifies multiple opportunities for drug repurposing. Oncotarget 2017 Dec 19;9(4):4758-4772. PMID 29435139.
The cells were obtained from University of North Carolina (UNC), Pediatric Preclinical Testing Program (PPT), and Coriell Institute (CI). qHTS cell viability assay: Cells were assayed in growth media at a density of 500-1,000 cells/well. Five microliters of cells were dispensed into 1,536-well, white, solid-bottom, TC-treated plates (Greiner Bio One) using a multidrop dispenser and incubated at 37 degrees C, 5% CO2, under a humidified atmosphere for 5 hours. Twenty-three nanoliters of compounds and controls (neutral control DMSO or positive control bortezomib at final concentration of 2.3 µM) were subsequently transferred by Kalypsys pintool. For primary screens, the MIPE collection was tested at 11-point dilutions (final concentrations range from 0.78 nM to 46 µM) and the NPC collection at 8-point dilutions (final concentrations range from 0.59 nM to 46 µM). Compounds tested in follow-up screens were assayed at 11-point dilutions. Cells were incubated for 48 hours, followed by addition of 3 µL of CellTiter-Glo (Promega). After a 15 min incubation at room temperature, samples were analyzed for luminescence intensity using a ViewLux High-throughput CCD imager equipped with clear filters.
For the compound `O=[N+]([O-])c1cc([As](=O)(O)O)ccc1O`, the “activity change, negative = cytotoxic” value is 33.7%.
For `CCN(CC)CCOC(=O)C(O)(c1ccccc1)c1ccccc1`, the “activity change, negative = cytotoxic” value is -16.4%.
Turning to `c1ccc(C2CC2)c(OCC2=NCCN2)c1`, the “activity change, negative = cytotoxic” value is -27.1%.
As to `CCCC(C)(COC(N)=O)COC(=O)NC(C)C` (stereo not given), the Potency entry was “inactive”.
`COC1(CS(=O)c2ccccc2)CCN(CCc2c[nH]c3ccc(F)cc23)CC1` (stereo not given): the “activity change, negative = cytotoxic” value was -26.6%.
As to `CCCN1CCC[C@@H]2Cc3[nH]ncc3C[C@H]21`, the “activity change, negative = cytotoxic” value was -20.1%.
On to `NN=C(N)N`, for which the “activity change, negative = cytotoxic” value was -5.13%.
Consider `NP(N)(=O)NC(=O)c1ccc(F)cc1`, for which the “activity change, negative = cytotoxic” value is -11.8%.
Regarding `CCC(COC(=O)c1cc(OC)c(OC)c(OC)c1)(c1ccccc1)N(C)C` (stereo not given), the “activity change, negative = cytotoxic” value is -20.7%.
On to `CC(O)(CS(=O)(=O)c1ccc(F)cc1)C(=O)Nc1ccc(C#N)c(C(F)(F)F)c1` (stereo not given), for which the Potency is 3.72 µM (active).
`O=C(NC(O)C(Cl)(Cl)Cl)NC(O)C(Cl)(Cl)Cl` (stereo not given): the “activity change, negative = cytotoxic” value is -2.59%.
Consider `CNCC(O)c1ccc(O)cc1` (stereo not given), for which the Potency result was “inactive”.
Still for that read-out and setting: with `O=c1[nH]c2ccccc2n1CCCN1CCC(n2c(=O)[nH]c3cc(Cl)ccc32)CC1` the entry was “inactive”.
Regarding `COc1ccc(C(=O)c2c(C)n(CCN3CCOCC3)c3ccccc23)cc1`, the “activity change, negative = cytotoxic” value was -18.3%.
Regarding `CN1CCN(C(=O)O[C@H]2c3nccnc3C(=O)N2c2ccc(Cl)cn2)CC1`, the Potency entry was “inactive”.
With `NCC1(CC(=O)O)CCCCC1`, the Potency entry was “inactive”.
As for `O=C1CC[C@@]2(O)[C@H]3Cc4ccc(O)c5c4[C@@]2(CCN3CC2CC2)[C@H]1O5`, the Potency entry was “inactive”.
For the compound `Cc1cccc(C)c1NC(=O)CN1CCCC1=O`, the Potency entry is “inactive”.
On to `C=CCN1CC[C@]23c4c5ccc(O)c4O[C@H]2C(=O)CC[C@@]3(O)[C@H]1C5`, for which the “activity change, negative = cytotoxic” value was 3.28%.
As for `COC[C@@H](NC(C)=O)C(=O)NCc1ccccc1`, the “activity change, negative = cytotoxic” value is -26.7%.
As to `Cc1ncc(CNC(=O)N(CCCl)N=O)c(N)n1`, the “activity change, negative = cytotoxic” value is -2.69%.
In the case of `CN(C)CCc1ccc(O)cc1`, the Potency result was “inactive”.
Take `Cc1ccc(-c2nc3ccc(C)cn3c2CC(=O)N(C)C)cc1`: the “activity change, negative = cytotoxic” value is -14.7%.
As to `CC1NCCOC1c1ccccc1` (stereo not given), the “activity change, negative = cytotoxic” value is -23.2%.
Take `COc1ccc(C(CN(C)C)C2(O)CCCCC2)cc1` (stereo not given): the Potency entry is “inactive”.
As for `CNC(=O)c1ccc(N2C(=S)N(c3ccc(C#N)c(C(F)(F)F)c3)C(=O)C23CCC3)cc1F`, the Potency is 11.8 µM (active).
Regarding `CN1C[C@H](CNC(=O)OCc2ccccc2)C[C@@H]2c3cccc4c3c(cn4C)C[C@H]21`, the “activity change, negative = cytotoxic” value was -25.3%.
`OCCOc1ccccc1`: the “activity change, negative = cytotoxic” value was 3.34%.
As to `CC(CCc1ccccc1)NC(C)C(O)c1ccc(O)cc1` (stereo not given), the “activity change, negative = cytotoxic” value is -14.5%.
In the case of `Oc1cccc2cccnc12`, the “activity change, negative = cytotoxic” value was 0.285%.
Consider `NCC(O)c1ccc(O)cc1` (stereo not given), for which the “activity change, negative = cytotoxic” value was -21.5%.
Turning to `CCCN1CCC[C@@H]2Cc3nc(N)ncc3C[C@H]21`, the “activity change, negative = cytotoxic” value was -19.5%.
For the compound `CCC(C(N)=O)N1CCCC1=O` (stereo not given), the “activity change, negative = cytotoxic” value is 0.167%.
Same read-out and setting: with `CC(C)=CC1C(C(=O)OCc2cccc(Oc3ccccc3)c2)C1(C)C` (stereo not given) the figure was -11.3%; with `CN(C)CCN(C)CCc1ccc(Cl)c(Cl)c1`, 4.84%.
`CC1OC(C)OC(C)O1` (stereo not given): the “activity change, negative = cytotoxic” value was -22.5%.
For `CC(=O)[C@H]1CC[C@H]2[C@@H]3CC[C@H]4C[C@H](O)CC[C@]4(C)[C@H]3C(=O)C[C@]12C`, the “activity change, negative = cytotoxic” value is -17.1%.
Take `C[C@H]1O[C@@H](O[C@H]2[C@@H](O)C[C@H](O[C@H]3[C@@H](O)C[C@H](O[C@H]4CC[C@@]5(C)[C@H](CC[C@@H]6[C@@H]5CC[C@]5(C)[C@@H](C7=CC(=O)OC7)CC[C@]65O)C4)O[C@@H]3C)O[C@@H]2C)C[C@H](O)[C@@H]1O`: the Potency is 0.0053 µM (active).
Consider `COC[C@H]1OC(=O)c2coc3c2[C@@]1(C)C1=C(C3=O)C2CCC(=O)[C@@]2(C)C[C@H]1OC(C)=O` (stereo not given in full), for which the Potency is 9.35 µM (active).
Consider `Nc1ccncc1`, for which the “activity change, negative = cytotoxic” value is -11.7%.

For the origin of these results see PubChem BioAssay (NCATS).
